Assays:
Test in all cases: PBM binding z-score (relative to random genomic background probes); higher = stronger binding; sequences stand for … in GC…GCGATTGACAGCGTAGAATGAAGG
[1] = tested on: FXR:RXRa (NR concentration 270 nM, RXRa partner concentration 90 nM)
Procedure, shortened: (§1)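 The probes on custom Agilent 4×180K protein-binding microarrays were double-stranded, with 34-nt variable regions bearing direct-repeat seeds, single-nucleotide variants, half-site ablations and random human genomic background sequences. Incubation lasted 1 h with ligand-free nuclear receptor dimers in PBS pH 7.4, 2% milk, 0.02% Triton X-100, 1 mM DTT, 0.2 mg/mL BSA and 0.4 mg/ml salmon testes DNA. Antibodies against each partner (one per run) detected bound dimers, and fluorescence scans were regression-normalized. Binding z-scores take the random background probes as reference.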

[2] = tested on: LXRa:RXRa (NR concentration 270 nM, RXRa partner concentration 90 nM)
Procedure, shortened: as §1

[3] = tested on: LXRa homodimer (NR concentration 270 nM)
Procedure, shortened: as §1

[4] = tested on: LXRb:RXRa (NR concentration 270 nM, RXRa partner concentration 90 nM)
Procedure, shortened: as §1

[5] = tested on: LXRb homodimer (NR concentration 270 nM)
Procedure, shortened: as §1

[6] = tested on: PPARa:RXRa (NR concentration 270 nM, RXRa partner concentration 90 nM)
Procedure, shortened: as §1

[7] = tested on: PPARg:RXRa (NR concentration 180 nM, RXRa partner concentration 90 nM)
Procedure, shortened: as §1

[8] = tested on: PPARg:RXRa 270nM:90nM, anti-RXR (NR concentration 270 nM, RXRa partner concentration 90 nM)
Procedure, shortened: as §1

[9] = tested on: PPARg:RXRa 30nM:10nM, anti-RXR (NR concentration 30 nM, RXRa partner concentration 10 nM)
Procedure, shortened: as §1

[10] = tested on: PPARg:RXRa 90nM:30nM, anti-RXR (NR concentration 90 nM, RXRa partner concentration 30 nM)
Procedure, shortened: as §1

Sequence	PBM binding z-score [1]	PBM binding z-score [2]	PBM binding z-score [3]	PBM binding z-score [4]	PBM binding z-score [5]	PBM binding z-score [6]	PBM binding z-score [7]	PBM binding z-score [8]	PBM binding z-score [9]	PBM binding z-score [10]
CGAACTAGGTCAGACCAGGACAGTGAAGGATGAT	1.62	1.04	-0.304	0.246	-0.517	3.36	6.07	5.08	2.19	3.95
TCTATTAGTTGTAGGGCAACCGACGAGTCCGTTT	0.532	0.422	0.481	0.268	0.355	1.1	0.164	1.78	3.28	2.49
AGGATGAGGTTATACGTAGATCAGGGAAGAAAGT	2.42	1.94	0.445	2.03	0.715	2.62	1.16	1.11	0.501	0.724
TCATATAGGTAAATAGGTGAAAGTCCGTAAGTTA	1.38	1.32	0.298	1.06	-0.103	3.79	5.17	5.12	4.83	5.34
TCTCGGAGGACACGAAAGGTCAGACCTCGACATC	3.09	3.69	3.12	3.51	-0.0358	3.57	1.38	2.68	2.63	2.67
ATCTCTAGGGAAAGATAGTTCAGTGAATGCAAAT	-0.0344	0.192	0.0693	0.157	0.479	0.0958	0.337	0.214	0.232	0.358
TAGCCTAGGTCATGCGGGCCAGTATGGTGTCGGC	3.96	3.27	-0.0396	1.44	-0.233	3.43	1.79	2.41	-0.0378	1.2
AGTCAAAGTTCACAAGGTAACGTAAGATTCAGCT	6.12	5.7	3.55	3.65	1.1	4.75	6.96	6.42	3.67	5.78
AGTCAAAGTTCATCTAGGTAACGTGAGATATGCT	6.5	5.85	4.89	3.81	1.73	4.76	6.65	6.18	3.58	5.42
ATATGTAGGTTACATCCGGGTCAATCAGGCTATG	2.56	4.37	1.05	2.91	0.748	4.39	5.98	5.29	2.62	4.47
CGTCCAAGGTCAAAGGTCAGTGGAGAGATGACGG	8.17	6.91	3.66	6.84	2.07	7.16	10.7	9.05	8.08	9.59
CCAGACAGGTGAGATGGTAACTCAGCCTCGATTA	-0.218	-0.133	0.219	-0.0689	-0.491	0.132	0.33	0.151	-0.316	-0.00959
